From PubChem BioAssay (NCATS) come the findings set out here.

Records with an inconclusive call do not appear. The source made the active and inactive calls. Calls come from the whole dose curve; as a rule, active = well fitted cell-killing curve with a large enough effect; inconclusive = small, poorly fitted or top-dose-only effect, or effect the other way; inactive = no such curve, though single readings can be large or run the other way.
Potency is the fitted concentration of half-maximal effect.

The assay in a line: Quantitative High-Throughput drug screen in 47 multiple myeloma cell lines against the NCATS MIPE library collection: JIM1_ECACC cell viability assay (AID 1918964). The conditions noted are these: JIM1 myeloma viability, CellTiter-Glo ATP luminescence, 48 h; series mostly up to 45.8 µM; viability (% of DMSO): at the top concentration. The text has this: PI: Beverly A. Mock Ph.D.
Laboratory of Cancer Biology and Genetics,
Center for Cancer Research, National Cancer Institute,
National Institute of Health, Bethesda, Maryland
Drug resistance and disease progression are common in multiple myeloma (MM) patients, underscoring the need for new therapeutic combinations. […] We hypothesized that effective combinations would reduce MYC expression and enhance p16 activity. […] These preclinical data identify potentially useful drug combinations for evaluation in drug-resistant MM and reveal potential mechanisms of combined drug sensitivity.
Described herein is the primary MIPE qHTS used to cherrypick compounds. Validated compounds were then further tested for potential synergistic activiy.
[1] Peat TJ, Gaikwad SM, Dubois W, Gyabaah-Kessie N, Zhang S, Gorjifard S, Phyo Z, Andres M, Hughitt VK, Simpson RM, Miller MA, Girvin AT, Taylor A, Williams D, D'Antonio N, Zhang Y, Rajagopalan A, Flietner E, Wilson K, Zhang X, Shinn P, Klumpp-Thomas C, McKnight C, Itkin Z, Chen L, Kazandijian D, Zhang J, Michalowski AM, Simmons JK, Keats J, Thomas CJ, Mock BA. Drug combinations identified by high-throughput screening promote cell cycle transition and upregulate Smad pathways in myeloma. Cancer Lett. 2023 Aug 1;568:216284. doi: 10.1016/j.canlet.2023.216284. Epub 2023 Jun 24. PMID: 37356470; PMCID: PMC10408729.
SEQUENCE No. (e.g., 1, 2, 3, etc.); […] (e.g., Cells, Incubation, Reagent, etc.); VALUE and DESCRIPTION.
1; Cells; 5 uL; white, solid bottom 1536-well Greiner assay plate.
2; Compounds; 23 nL; Kalypsis pin tool (Wako USA) equipped with a 1536-well pin head to transfer to the assay plates.
3; Incubation; 48 hours; 37C incubation.
4; Reagent;5uL; CellTiter Glo (Promega).
5; Detector; 425V; Luminescence; Viewlux PerkinElmer.
NOTES (numbers refer to Sequence numbers above)
1. The cell-based screening methods employed in this study were like those previously published. Briefly, the corresponding myeloma cell lines were screened in 1,536-well plates with 500 cells, 5-uL per well for inhibition of cell viability (assessed by measuring ATP levels with CellTiterGlo).
2. NCATS MIPE 4.0 library of approved and investigational drugs were added using the Kalypsis pin tool. Wells treated with DMSO only for 100% viability and media only wells for 0% viability were used as controls.
3. The assay plates were covered and incubated for 48 hours in a 37C, 5% CO2 incubator with controlled humidity.
4. After 48 hours, CellTilter-GloTM luminescent substrate mix (Promega) reagent was added to the assay plate and plates we incubated for 5 min at room temperature.
5. Signal was measured as median relative luminescence units on a ViewLux (PerkinElmer) multiplate reader.
[1] Heske CM, Davis MI, Baumgart JT, Wilson K, Gormally MV, Chen L, Zhang X, Ceribelli M, Duveau DY, Guha R, Ferrer M, Arnaldez FI, Ji J, Tran HL, Zhang Y, Mendoza A, Helman LJ, Thomas CJ. Matrix Screen Identifies Synergistic Combination of PARP Inhibitors and Nicotinamide Phosphoribosyltransferase (NAMPT) Inhibitors in Ewing Sarcoma. Clin Cancer Res. 2017 Dec 1;23(23):7301-7311. doi: 10.1158/1078-0432.CCR-17-1121. Epub 2017 Sep 12. PMID: 28899971; PMCID: PMC6636827.
In general terms: Cellular ATP, detected with luciferase, serves as a proxy for viable cell number.
`COc1cc(-c2nn(C3CCC(N4CCN(C(C)=O)CC4)CC3)c3ncnc(N)c23)ccc1NC(=O)c1cc2ccccc2n1C` (stereo not given): the Potency was 235 nM (active).
As for `O=C(C=Cc1cccc(S(=O)(=O)Nc2ccccc2)c1)NO`, the Potency was 1710 nM (active).
The same measure, in the same setting: with `OCCCNc1cc(-c2ccnc(Nc3cccc(Cl)c3)n2)ccn1` the figure was 52.6 nM (active); with `O=C(Nc1nc2cccc(-c3ccc(CN4CCS(=O)(=O)CC4)cc3)n2n1)C1CC1`, 5900 nM (active).
The same measure, in the same setting: with `CC(=O)c1c(C)c2cnc(Nc3ccc(N4CCNCC4)cn3)nc2n(C2CCCC2)c1=O` the figure was 5900 nM (active).
Same read-out and setting: with `Cc1cn2c(-c3cn[nH]c3)cnc2c(Nc2ccc(C(=O)N3CCNCC3)cc2F)n1` the figure was 2090 nM (active); with `CCN1CCN(CC(=O)Nc2ccc(-c3cccc4c(=O)cc(N5CCOCC5)oc34)c3sc4ccccc4c23)CC1`, 469 nM (active).
With `OCc1ccc(-c2ccc(-c3ccc(CO)s3)o2)s1`, the “viability (% of DMSO)” value was 94.8% (inactive).
`CCn1cc(-c2ccnc3[nH]c(-c4cccc(CN(C)C)c4)cc23)c(-c2ccc(NC(=O)N(C)C)cc2)n1`: the Potency was 5260 nM (active).
On the same count and under the same terms, with `COc1ccc(C(=O)CC2(O)C(=O)Nc3c(Cl)ccc(Cl)c32)cc1` (stereo not given) the figure was 1050 nM (active).
The same measure, in the same setting: as for `CNC(=O)CN1CCC(Oc2cc3c(Nc4cccc(Cl)c4F)ncnc3cc2OC)CC1`, the figure is 1 nM (active).
In the case of `CC[C@H](CO)Nc1nc(NCc2ccccc2)c2ncn(C(C)C)c2n1`, the Potency was 6620 nM (active).
Still for that read-out and setting: as for `Cc1cc(C(=O)N2CCN(c3cccc(Cl)c3)CC2)n(-c2ccccc2)n1`, the figure is 11.8 nM (active); as for `O=C(Cc1ccc(-c2ccc(OCCN3CCOCC3)cc2)cn1)NCc1ccccc1`, 7.4 nM (active).
Regarding `Clc1cccc(-c2nnnn2Cc2cccnc2)c1Cl`, the “viability (% of DMSO)” value is 89.3% (inactive).
Turning to `CCNC(=O)Nc1ccc2ncc(Nc3ccc(C)cc3)nc2n1`, the Potency was 935 nM (active).
Same read-out and setting: as for `CNC(=O)c1nn(C)c2c1C(C)(C)Cc1cnc(Nc3ccc(N4CCN(C)CC4)cc3)nc1-2`, the figure is 743 nM (active); as for `Cn1c2ccccc2c2c3c(c4c5ccccc5n(CCC#N)c4c21)CNC3=O`, 526 nM (active).
`CC(C)Nc1cc(C(F)(F)F)cc2nc(NC(=O)c3cccnc3)nn12`: the “viability (% of DMSO)” value is 86.6% (inactive).
The same measure, in the same setting: with `CN[C@H]1CCc2cc(OC)c(OC)c(OC)c2-c2ccc(OC)c(=O)cc21` the figure was 14.7% (inactive); with `CN1c2cc(O)c(N=NC(N)=O)cc2CC1S(=O)(=O)O` (stereo not given), 97.7% (inactive).
Consider `Cc1ccc(C(=O)Nc2cccc(C(F)(F)F)c2)cc1-c1ccc2nc(NCCN3CCOCC3)ncc2c1`, for which the Potency is 1050 nM (active).
Same read-out and setting: as for `COc1cc(Nc2ncc(F)c(Nc3ccc4c(n3)N(COP(=O)(O)O)C(=O)C(C)(C)O4)n2)cc(OC)c1OC`, the figure is 1180 nM (active).
Turning to `CC(C)c1ccccc1Cc1cc(C(=O)Nc2ccc(S(=O)(=O)c3ccccc3C(C)(C)C)cc2)c(O)c(O)c1O`, the “viability (% of DMSO)” value was 102% (inactive).
Regarding `C#Cc1cccc(Nc2ncnc3cc(OC)c(OCCCCCCC(=O)NO)cc23)c1`, the Potency was 66.2 nM (active).
As to `COc1cc(C)c(Sc2cnc(NC(=O)c3ccc(CNC(C)C(C)C)cc3)s2)cc1C(=O)N1CCN(C(C)=O)CC1` (stereo not given), the “viability (% of DMSO)” value was 97.8% (inactive).
Turning to `CCN(CC)CCCCNc1ncc2cc(-c3cc(OC)cc(OC)c3)c(NC(=O)NC(C)(C)C)nc2n1`, the Potency was 20900 nM (active).
Still for that read-out and setting: as for `CNC(=O)c1ccccc1Nc1nc(Nc2ccc(N3CCOCC3)cc2OC)ncc1Cl`, the figure is 105 nM (active).
`N#CCNC(=O)c1ccc(-c2ccnc(Nc3ccc(N4CCOCC4)cc3)n2)cc1`: the “viability (% of DMSO)” value was 108% (inactive).
For `CCS(=O)(=O)c1cccc(-c2cc(C(=O)NC3CCN(C)CC3)c(C)c3[nH]c4ncc(C)cc4c23)c1`, the Potency is 935 nM (active).
`CN1CCC(CNc2ccc3ncc(-c4cccc(OC(F)(F)F)c4)n3n2)CC1`: the Potency is 8330 nM (active).
As to `COC(=O)c1ccc2c(C(=Nc3ccc(N(C)C(=O)CN4CCN(C)CC4)cc3)c3ccccc3)c(O)[nH]c2c1`, the Potency is 46.9 nM (active).
Still for that read-out and setting: as for `O=C(O)c1ccc2c(c1)nc(Nc1cccc(Cl)c1)c1ccncc12`, the figure is 6620 nM (active); as for `Cn1cc(-c2[nH]c3cc(NC(=O)[C@H](N)C4CCCCC4)cc4c3c2C=NNC4=O)cn1`, 296 nM (active); as for `COc1cc2ncnc(Nc3ccc(F)c(Cl)c3)c2cc1NC(=O)C=CCN1CCCCC1`, 10500 nM (active).
As to `COc1ccc(C=Cc2cc(OC)c(OC)c(OC)c2)cc1O`, the “viability (% of DMSO)” value is 16.6% (inactive).
On the same count and under the same terms, with `CC(=O)SC[C@@H](C)C(=O)N1CCC[C@H]1C(=O)N[C@@H](Cc1ccccc1)C(=O)O` the figure was 132% (inactive).
Consider `C=C1C(=CC=C2CCC[C@]3(C)[C@@H]([C@H](C)C=C[C@H](C)C(C)C)CC[C@@H]23)C[C@@H](O)C[C@@H]1O`, for which the Potency is 526 nM (active).
`COc1cc2c(Nc3ccc(NC(=O)c4ccccc4)cc3)ncnc2cc1OCCCN1CCOCC1`: the “viability (% of DMSO)” value is 138% (inactive).
For `CC=C1NC(=O)[C@H]2CSSCCC=C[C@H](CC(=O)N[C@H](C(C)C)C(=O)N2)OC(=O)[C@H](C(C)C)NC1=O`, the Potency is 9.3 nM (active).
